PubChem BioAssay (Tox21)
Results filed as inconclusive are left out. Where a call stands in place of a potency, no number is given. Calls of active or inactive are those of the source. Unless noted, calls come from the whole dose curve; as a rule, active = well fitted curve in the direction sought with a large enough effect in the repeat runs; inconclusive = weak or mixed curves; inactive = no such curve, though single readings can be large; an effect the other way counts as inactive or inconclusive.

Columns and labels:
[1] = qHTS assay to identify small molecule agonists of the estrogen related receptor signaling pathway with the pleiotropic PPARgamma coactivator (PGC) (AID 1224823)
In short: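 Steps: plate PGC/ERR cells at 2,000 cells/well; incubate 6 h, 37 C/5% CO2; pin-transfer compounds (DMSO); incubate 18 h, 37 C; add One-Glo; 30 min RT; read luminescence.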

[2] = qHTS assay to identify small molecule antagonists of the estrogen related receptor (ERR) signaling pathway from Tox21 library - cell viability counter screen (AID 1224834); note: nearly all actives have a fitted effect of over 30% in size; note: potency is the fitted concentration of half-maximal effect
In short: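 CellTiter-Fluor fluorescence measured; ERR cells; 17.5 h compound incubation at 37 C; 30 min reagent step.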

[3] = biological target: Luciferin 4-monooxygenase (Photinus pyralis) (UniProt P08659); test: qHTS assay to identify small molecule inhibitors of firefly luciferase (AID 1224835); note: nearly all actives have a fitted effect of over 25% in size; note: potency is the fitted concentration of half-maximal effect
In short: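 Biochemical qHTS: compounds run as interplate titrations against purified firefly enzyme, with D-luciferin and ATP each at its KM concentration. Light output recorded by CCD imaging.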

[4] = qHTS assay to identify small molecule agonists of the constitutive androstane receptor (CAR) signaling pathway - cell viability counter screen (AID 1224836); note: nearly all actives have a fitted effect of over 45% in size; note: potency is the fitted concentration of half-maximal effect
In short: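 Multiplexed viability check: HepG2-CYP2B6-hCAR cells, 15-point compound dosing, 0.75 uM PK11195 final, 23 h at 37 C, CellTiter-Fluor fluorescence.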

[5] = qHTS assay to identify small molecule antagonists of the constitutive androstane receptor (CAR) signaling pathway - cell viability counter screen (AID 1224837); note: series mostly up to about 92 µM; nearly all actives have a fitted effect of over 45% in size
In short: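 Using CellTiter-Fluor, viability is scored in HepG2 cells stably carrying hCAR and a 2.2kb CYP2B6 reporter after 23 hr compound exposure across 15 concentrations, with CITCO present at 50 nM.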

[6] = biological target: Nuclear receptor subfamily 1 group I member 3 (Homo sapiens) (UniProt Q14994); test: qHTS assay to identify small molecule antagonists of the constitutive androstane receptor (CAR) signaling pathway (AID 1224838);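 note: HepG2 cells stably expressing hCAR with CYP2B6 luciferase reporter stimulated by CITCO; nearly all actives have a fitted effect of over 40% in size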
In short: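 Reporter luminescence was quantified after 24 h exposure of hCAR/CYP2B6-2.2kb double-stable HepG2 cells to compounds at 15 concentrations in the presence of 50 nM CITCO final.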

[7] = biological target: Nuclear receptor subfamily 1 group I member 3 (Homo sapiens) (UniProt Q14994); test: qHTS assay to identify small molecule agonists of the constitutive androstane receptor (CAR) signaling pathway (AID 1224839); note: nearly all actives have a fitted effect of over 15% in size; note: potency is the fitted concentration of half-maximal effect
In short: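 Using human hepatoma HepG2 cells engineered with hCAR and a CYP2B6-2.2kb reporter, 15-concentration compound series were incubated 24 h alongside PK11195 at 0.75 uM final, with luminescence quantified afterwards.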

[8] = qHTS assay to identify small molecule antagonists of the estrogen related receptor signaling pathway with the pleiotropic PPARgamma coactivator (PGC) from Tox21 10K library - cell viability counter screen (AID 1224840; active = well fitted cell-killing curve with a large enough effect in the repeat runs, not every such curve was filed as active; note: nearly all actives have a fitted effect of over 40% in size)
In short: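 Here the PGC/ERR cells serve as a cytotoxicity control: they are exposed to compounds for 17.5 hours at 37 C, and live-cell signal is quantified using CellTiter-Fluor fluorescence.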

[9] = qHTS assay to identify small molecule antagonists of the estrogen related receptor signaling pathway with the pleiotropic PPARgamma coactivator (PGC) from Tox21 10K library (AID 1224841; call rule not given here; note: series mostly up to about 92 µM; actives are mostly falling curves and most rising ones were filed inactive; nearly all actives have a fitted effect of over 50% in size)
In short: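 Each well held 2,000 PGC/ERR cells, pre-incubated six hours (37 C, 5% CO2). Test substances in DMSO were added by pin tool and left for 18 h at 37 C before luciferase detection by One-Glo.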

[10] = qHTS assay to identify small molecule agonists of the estrogen related receptor signaling pathway with the pleiotropic PPARgamma coactivator (PGC) from Tox21 10K library (AID 1224842); note: nearly all actives have a fitted effect of over 15% in size
In short: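 PGC/ERR reporter cell line, 2,000 cells per well, incubated 6 h at 37 C before 23 nL compound in DMSO was added. After 18 h at 37 C, One-Glo luminescence read following 30 min at room temperature.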

Sequence of Nuclear receptor subfamily 1 group I member 3 (Homo sapiens) (Q14994 whole entry, looked up): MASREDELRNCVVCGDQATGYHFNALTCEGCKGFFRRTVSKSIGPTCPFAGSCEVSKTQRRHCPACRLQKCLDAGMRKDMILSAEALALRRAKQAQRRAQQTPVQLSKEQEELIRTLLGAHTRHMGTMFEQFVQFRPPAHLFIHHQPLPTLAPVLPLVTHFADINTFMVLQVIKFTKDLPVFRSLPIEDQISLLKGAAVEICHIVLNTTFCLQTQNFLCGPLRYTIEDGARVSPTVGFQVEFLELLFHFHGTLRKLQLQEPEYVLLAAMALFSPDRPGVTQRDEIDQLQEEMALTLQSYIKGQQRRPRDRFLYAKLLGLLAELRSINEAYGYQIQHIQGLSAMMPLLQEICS
Sequence of Luciferin 4-monooxygenase (Photinus pyralis) (P08659 whole entry, looked up): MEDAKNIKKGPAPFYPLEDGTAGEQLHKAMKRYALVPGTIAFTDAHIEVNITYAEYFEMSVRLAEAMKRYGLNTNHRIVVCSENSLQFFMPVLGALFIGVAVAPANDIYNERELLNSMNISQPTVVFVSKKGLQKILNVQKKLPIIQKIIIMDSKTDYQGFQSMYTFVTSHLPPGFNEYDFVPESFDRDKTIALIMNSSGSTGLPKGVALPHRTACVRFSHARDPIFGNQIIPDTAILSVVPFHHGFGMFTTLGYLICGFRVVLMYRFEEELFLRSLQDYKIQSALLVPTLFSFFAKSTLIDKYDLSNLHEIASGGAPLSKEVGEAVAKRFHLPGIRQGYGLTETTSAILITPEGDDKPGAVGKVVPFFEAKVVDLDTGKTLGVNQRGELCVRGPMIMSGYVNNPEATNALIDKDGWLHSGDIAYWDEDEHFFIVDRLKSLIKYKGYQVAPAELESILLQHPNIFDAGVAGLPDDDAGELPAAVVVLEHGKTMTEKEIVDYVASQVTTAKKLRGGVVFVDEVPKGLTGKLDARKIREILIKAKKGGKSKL

Compound | outcome [1] | Potency [2] | Potency [3] | Potency [4] | Potency [5] | Potency [6] | Potency [7] | Potency [8] | Potency [9] | Potency [10]
O=C(O)CCc1nc(-c2ccccc2)c(-c2ccccc2)o1 | inactive | inactive | inactive | inactive | inactive | inactive | inactive | inactive | inactive | inactive
CC(C)(c1ccccc1)c1ccccc1 | – | inactive | inactive | inactive | inactive | inactive | 45.1 µM (active) | inactive | – | –
CCN(CC)CCNC(=O)COc1ccc(OC)cc1 | – | inactive | inactive | inactive | inactive | inactive | inactive | inactive | – | –
CCCCCCCC/C=C\CCCCCCCCCCCC(=O)O | – | inactive | inactive | inactive | inactive | inactive | inactive | inactive | – | –
CN1C[C@H](C(=O)N[C@]2(C)O[C@@]3(O)[C@@H]4CCCN4C(=O)[C@H](Cc4ccccc4)N3C2=O)C[C@@H]2c3cccc4[nH]cc(c34)C[C@H]21 | inactive | 26.6 µM (active) | inactive | – | – | inactive | inactive | – | – | inactive
Cc1ccc(C(C)(C)O)cc1 | – | inactive | inactive | inactive | inactive | inactive | inactive | inactive | – | –
CO/N=C(/C(=O)N[C@@H]1C(=O)N2C(C(=O)O)=C(COC(N)=O)CS[C@H]12)c1ccco1 | – | inactive | inactive | inactive | inactive | inactive | inactive | inactive | – | –
CNC(=O)c1cnn(-c2nc(N)c3ncn([C@@H]4O[C@H](CO)[C@@H](O)[C@H]4O)c3n2)c1 | – | inactive | inactive | inactive | inactive | inactive | inactive | inactive | – | –
CCOC(=O)C1=C(C)NC(C)=C(C(=O)OC)C1c1cccc(Cl)c1Cl (stereo unspecified) | inactive | inactive | inactive | inactive | inactive | inactive | inactive | inactive | – | inactive
N#CCCN(CCO)CCO | – | inactive | inactive | inactive | inactive | inactive | inactive | inactive | – | –
O=C(O)c1cccc(-c2noc(-c3ccccc3F)n2)c1 | – | inactive | 0.0087 µM (active) | inactive | inactive | inactive | 0.0075 µM (active) | inactive | – | –
C1COC1 | – | inactive | inactive | inactive | inactive | inactive | inactive | inactive | – | –
CN(C)CCC=C1c2ccccc2C=Cc2ccccc21 | inactive | – | inactive | inactive | – | inactive | inactive | inactive | inactive | inactive
Clc1cc(Cl)nc(Cl)n1 | – | inactive | inactive | inactive | inactive | inactive | inactive | inactive | – | –
C=CC(=O)[O-].C=CC(=O)[O-].[Zn+2] | – | inactive | 2.19 µM (active) | inactive | inactive | inactive | inactive | inactive | – | –
O=C1NCCN1CCO | – | inactive | inactive | inactive | inactive | inactive | inactive | inactive | – | –
CC=C(Cl)Cl | – | inactive | inactive | inactive | inactive | inactive | inactive | inactive | – | –
CCCC(C(=O)OCCN(CC)CC)(c1ccccc1)c1ccccc1 | inactive | 29.8 µM (active) | inactive | inactive | – | inactive | 11.9 µM (active) | – | – | inactive
c1ccc2c(c1)CCc1ccccc1N2 | – | inactive | 63.6 µM (active) | inactive | inactive | inactive | 54.8 µM (active) | inactive | – | –
CCC(=O)OC | – | inactive | inactive | inactive | inactive | inactive | inactive | inactive | – | –
O=C(CCc1ccc(O)cc1)c1c(O)cc(O)cc1O | inactive | – | 72.6 µM (active) | inactive | inactive | – | – | – | – | inactive
C1C[C@@H]2[C@H]3CC[C@H](C3)[C@@H]2C1 | – | inactive | inactive | inactive | inactive | inactive | inactive | inactive | – | –
Cc1ccccc1S | – | inactive | inactive | inactive | inactive | inactive | inactive | inactive | – | –
CN1C(=O)c2ccccc2C1=O | inactive | inactive | – | – | inactive | inactive | inactive | inactive | – | inactive
CC(=O)OCC[N+](C)(C)C | – | inactive | inactive | inactive | inactive | inactive | inactive | inactive | – | –
Cc1cc(C)c(N)cc1C | – | inactive | inactive | inactive | inactive | inactive | inactive | inactive | – | –
OCCN1CCN(CCCN2c3ccccc3Sc3ccc(Cl)cc32)CC1 | inactive | 26.6 µM (active) | – | 29.8 µM (active) | – | – | inactive | – | inactive | –

Compound | outcome [1] | Potency [2] | Potency [3] | Potency [4] | Potency [5] | Potency [6] | Potency [7] | Potency [8] | Potency [9] | Potency [10]
C=C(C)C(=O)OCCCCCCCCCCCCC | – | inactive | inactive | inactive | inactive | inactive | inactive | inactive | – | –
CC(=O)c1cc2ccccc2s1 | – | inactive | inactive | inactive | inactive | inactive | inactive | inactive | – | –
CC1(C)O[C@@H]2C[C@H]3[C@@H]4C[C@H](F)C5=CC(=O)C=C[C@]5(C)[C@H]4[C@@H](O)C[C@]3(C)[C@]2(C(=O)CO)O1 | – | inactive | inactive | inactive | inactive | inactive | inactive | inactive | – | –
O=C(O)C[C@H](NC(=O)OCc1ccccc1)C(=O)O | – | inactive | inactive | inactive | inactive | inactive | inactive | inactive | – | –
CCCC(=O)C(=O)O | – | inactive | inactive | inactive | inactive | inactive | inactive | inactive | – | –
O=C(Cn1ccnc1[N+](=O)[O-])NCCO | – | inactive | inactive | inactive | inactive | inactive | inactive | inactive | – | –
C=CCc1ccccc1OCC(O)CNC(C)C (stereo unspecified) | – | inactive | inactive | inactive | inactive | inactive | inactive | inactive | – | –
CCOC(C)=O | – | inactive | inactive | inactive | inactive | inactive | inactive | inactive | – | –
Brc1cc(Br)c(Oc2cc(Br)c(Br)cc2Br)cc1Br | – | inactive | inactive | inactive | inactive | inactive | inactive | inactive | – | –
CCCCC(CC)COP(=O)(O)O (stereo unspecified) | – | inactive | inactive | inactive | inactive | inactive | inactive | inactive | – | –
C[C@H]1c2cccc(O)c2C(O)=C2C(=O)[C@]3(O)C(O)=C(C(N)=O)C(=O)[C@@H](N(C)C)[C@@H]3[C@@H](O)[C@@H]21 | inactive | inactive | inactive | – | – | inactive | inactive | inactive | – | inactive
CN(C)CCN1C(=O)c2ccccc2N(C)c2ccccc21 | – | inactive | inactive | inactive | inactive | inactive | 26.6 µM (active) | inactive | – | –
O=C(Nc1cccc2c(=O)cc(-c3nn[nH]n3)oc12)c1ccc(OCCCCc2ccccc2)cc1 | – | inactive | 27.5 µM (active) | inactive | inactive | inactive | inactive | inactive | – | –
CC1(C)[C@@H](OC(=O)CCC(=O)O)CC[C@]2(C)[C@H]3C(=O)C=C4[C@@H]5C[C@@](C)(C(=O)O)CC[C@]5(C)CC[C@@]4(C)[C@]3(C)CC[C@@H]12 | – | inactive | inactive | inactive | inactive | inactive | inactive | inactive | – | inactive
CC(=O)OCC(=O)NCCCOc1cccc(CN2CCCCC2)c1 | – | inactive | inactive | inactive | inactive | inactive | inactive | inactive | – | inactive
CC/C=C1/OC(=O)c2ccccc21 | – | inactive | inactive | inactive | inactive | inactive | inactive | inactive | inactive | inactive
FC(F)(F)c1ccccc1Cl | – | inactive | inactive | inactive | inactive | inactive | inactive | inactive | – | inactive
CC(C)=CCC/C(C)=C/CC/C(C)=C/CCC(=O)OC/C=C(\C)CCC=C(C)C | – | inactive | inactive | inactive | inactive | inactive | inactive | inactive | inactive | inactive
Cc1[nH]cnc1CN1CCc2c(c3ccccc3n2C)C1=O | – | inactive | inactive | inactive | inactive | inactive | inactive | inactive | – | inactive
CCCCCCCCN | – | inactive | inactive | inactive | inactive | inactive | inactive | inactive | – | –
CCC(=O)C1CC(C(C)C)CC=C1C (stereo unspecified) | – | inactive | inactive | inactive | inactive | inactive | inactive | inactive | inactive | inactive
C[C@H]1C[C@H](O)c2ccsc2S1(=O)=O | – | inactive | inactive | inactive | inactive | inactive | inactive | inactive | inactive | inactive
CCCCCC[C@@H](O)C/C=C\CCCCCCCC(=O)O | – | inactive | inactive | inactive | inactive | inactive | inactive | inactive | – | inactive
C/C=C/C=C/C=O | – | inactive | inactive | inactive | inactive | inactive | inactive | inactive | inactive | inactive
Cc1cccc(N(C)C(=S)Oc2ccc3c(c2)CCC3)c1 | – | inactive | inactive | inactive | inactive | inactive | 23.7 µM (active) | inactive | inactive | inactive
CCCCCC#CC(=O)OC | – | inactive | inactive | inactive | inactive | inactive | inactive | inactive | inactive | inactive
